Screening results as filed in PubChem.
hERG WT inh – qHTS for Inhibitors of KCHN2 3.1: Wildtype qHTS | 0.37% of 340,000 active | U2OS, BacMam KCNH2, thallium flux FluxOr; active compounds read low | activity change, % at 1.84 µM | AID 720551, 2013;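 active = maximum activity change below -70%; inconclusive = maximum activity change between -70% and -50%; inactive = maximum activity change above -50%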; also: % is scaled to controls: 0 for no effect and ±100 for the full control effect
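U2OS cells transduced with wild-type KCNH2 virus are loaded with FluxOr dye for 45 min, and thallium flux is measured in kinetic reads before and after stimulation buffer. Rate constants are normalized to DMSO controls.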
TSG101-PTAP inh – qHTS Assay for Iinhibitors of HIV-1 Budding by Blocking the Interaction of PTAP/TSG101; Potency, µM (series often up to 115 µM), for inactives: top-dose activity change, negative = inhibition, hits mostly inhibitors; AID 493005, 2010; 340,000 tested, under 10 active; Tumor susceptibility gene 101 protein (Homo sapiens), Q99816; Fluorescence polarization, FITC-PTAP peptide / Tsg101 binding; active = well fitted inhibition curve with a large enough effect in the main read-out, with a control signal flat, not every such curve was filed as active; inconclusive = small, poorly fitted or top-dose-only effect, or effect the other way, or a change in a side signal; inactive = no such curve, though single readings can be large or run the other way; also: potency is read from the fitted curve at half-maximal effect; % of control where 0% means no effect
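Fluorescence anisotropy tracks displacement of a FITC-tagged PTAP peptide (50 nM) from the Tsg101 binding domain (10 uM), following a 20 min room-temperature incubation at pH 7.5.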
TRPML1 blocker – qHTS for Inhibitors of the Human Mucolipin Transient Receptor Potential 1 (TRPML1) | AID 624415, 2012 | Mucolipin-1 (Homo sapiens), Q9GZU1 | TRPML1-inducible cells, Ca2+ dye fluorescence, FDSS; active compounds read low; inhibition of EC80 agonist-evoked calcium signal | activity change, negative = inhibition, % (test concentration not listed) | 0.02% of 390,000 active; in the data active = activity change below about -50%; inconclusive = between about -30% and that limit;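 also: stimulus is agonist 54-4 at its EC80 concentration; % is scaled to controls: 0 for no effect and ±100 for the full control effect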
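TRPML1-DL cells, Tet-induced overnight (~16 h, 37 °C) at 1,500 cells/well, were loaded with Ca8 no-wash dye plus quencher for 45-90 min at room temperature. Compounds were pinned during FDSS kinetic reading; agonist 54-4 at EC80 (4 uM final) then added.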
KCNH2 3.1 block – qHTS for Inhibitors of KCHN2 3.1: Mutant qHTS; activity change, % (tested at about 1.8 µM); Potassium voltage-gated channel subfamily H member 2, brain isoform KCNH2 3.1 (human); U2OS KCNH2 3.1, thallium flux FluxOr; active compounds read low; 0.95% of 340,000 active;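 active = maximum activity change below -70%; inconclusive = maximum activity change from -70% to -50%; inactive = maximum activity change above -50%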;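 also: thallium influx rate constant from kinetic fluorescence after stimulation buffer; % is scaled to controls: 0 for no effect and ±100 for the full control effect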
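U2OS cells transduced with KCNH2 3.1 mutant virus (1.77 x 10^8 /mL, 4 h), plated overnight at 37 C, loaded 45 min with FluxOr dye plus Red40 quencher. Thallium flux rate constant from kinetic reads after stimulation buffer, normalised to controls.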
TRPML1 ag – qHTS for Agonists of the Human Mucolipin Transient Receptor Potential 1 (TRPML1) | TRPML1-expressing cells, Ca2+ dye fluorescence, FDSS | activation, % (no concentration beside the values) | Mucolipin-1 (Homo sapiens), Q9GZU1 | AID 624414, 2012 | 0.12% of 410,000 active; in the data active = activation above about 50%; inconclusive = mostly about 30% to 49%; also: 0% is about no effect
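Tetracycline-induced TRPML1-DL cells are seeded and incubated overnight before loading with a no-wash Ca2+ dye and quencher. Agonist activity is taken from the 110 s fluorescence read following compound pin-transfer on an FDSS, before EC80 54-4 challenge.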
Glioma ERSR ind – qHTS for Inducers of the Endoplasmic Reticulum Stress Response (ERSR) in Human Glioma: qHTS | U87-MG GRP78 promoter luciferase reporter, 16 h | 0.02% of 420,000 active | Potency, µM, inactives show at the top dose activation, hits mostly activators; active = well fitted activation curve with a large enough effect; inconclusive = small, poorly fitted or top-dose-only effect; inactive = no such curve, though single readings can be large or run the other way; also: potency is read from the fitted curve at half-maximal effect; series mostly up to about 76 µM; % of control where 0% means no effect; nearly all actives have a fitted effect of over 35% in size
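Stably transfected U87-MG human glioma cells carrying a GRP78-based luminescent sensor were seeded at 1000 cells/well, pin-dosed with compounds and incubated 16 h. Luciferase reagent was then added, and end-point luminescence was read after 10 min at room temperature.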
Starred values were filed as active, the others as inactive; i = inactive; ? = inconclusive; . = no result given. Most compounds without a hit are left out; they make up all but 1% or so of the library.

SMILES	hERG WT inh	TSG101-PTAP inh	TRPML1 blocker	KCNH2 3.1 block	TRPML1 ag	Glioma ERSR ind
CC1(C)Cc2c(cnn2-c2cccc(F)c2)C(NC(=O)c2csnn2)C1 (stereo not drawn)	-74*	-4%	-9	?	1	-2%
O=C(N/N=C\c1ccc(CNS(=O)(=O)c2ccccc2)o1)C(=O)Nc1ccc(F)cc1	7	-5%	11	-25	1	3%
O=C(Nc1ccc(Cl)cc1)[C@@H]1[C@@H]2C(=O)N(c3ccc(Cl)cc3)C(=O)[C@@H]2[C@H]2C=CC=NN21	8	-4%	-4	-114*	0	-2%
OC(CSc1ccccc1)CN1CCN(c2ccc(Cl)cc2)CC1 (stereo not drawn)	-32	-6%	0	-86*	1	0%
O=C(/C=C/c1ccc(Cl)c([N+](=O)[O-])c1)Nc1ccc(NC(=O)c2ccco2)cc1	-36	-9%	17	-119*	2	13%
COc1ccc(C(=O)NCCN2Cc3cc(C)ccc3OC(C)C2)c(OC)n1 (stereo not drawn)	.	.	.	.	.	-4%
CN(C)/[N+]([O-])=N/Oc1cc(F)c([N+](=O)[O-])cc1[N+](=O)[O-]	.	.	2	.	1	0%
COc1ccc(-c2cc(C(=O)N3CCN(c4ncccn4)CC3)c3ccccc3n2)cc1OC	16	-2%	83	-142*	1	-2%
O=C(Nc1ccc(F)cc1)Nc1ccc(N2CCCC2)c(S(=O)(=O)Nc2ccccc2Cl)c1	-8	-3%	0	-114*	0	-4%
COc1ccc(C(OCC(O)CN(C)C2CCCCC2)c2ccc(OC)cc2)cc1 (stereo not drawn)	0	-1%	4	-44	0	-5%
CCc1c(C)nc2[nH]nc(-c3ccccc3C)n2c1=O	-1	0%	83	-193*	-1	-3%
CCC[C@]1(CCc2ccccc2)CC(O)=C([C@H](CC)c2cccc(NS(=O)(=O)c3ccc(C(F)(F)F)cn3)c2)C(=O)O1	.	.	.	.	.	1%
COc1ccc(-c2nnc3n2N=C(C)CS3)cc1	-3	-5%	-3	-2	0	-1%
O=C1S/C(=C\c2ccc(N3CCOCC3)o2)C(=O)N1c1ccccc1	-5	?	-5	2	57*	-8%
OCCN1CCN(c2nc(-c3ccccc3)c3cc(Br)ccc3n2)CC1	-30	-5%	33	-71*	1	-4%
COc1cc(OC)cc(C(=O)Nc2cccc(NC(=O)c3ccccc3)c2)c1	1	-2%	0	-4	2	-3%
CC(C)(C)OC(=O)CNC(=O)c1nc[nH]c1C(=O)N1CCc2ccccc2C1	7	-4%	-12	-71*	0	-4%
CCC(COC)NC(=O)c1cnn(-c2ncc3c(n2)-c2ccccc2CCC3)c1C (stereo not drawn)	.	.	.	.	.	-1%
Cc1sc(NC(=O)C2CCCCC2)c(C#N)c1-c1ccccc1	-6	-8%	-14	-19	83*	5%
Cc1nc(CN2CCN(C(=O)CC3(c4ccccc4Cl)CC(=O)N(C)C3=O)CC2)cs1 (stereo not drawn)	.	.	.	.	.	-3%
COC(=O)c1[nH]c2ccc(C)cc2c1NC(=O)C(C)N1CCN(C2CCCCC2)CC1 (stereo not drawn)	-44	0%	-19	?	0	-3%
COc1ccccc1Cn1c(=O)c2ccccc2n2c(SCC(=O)N3CCCCC3)nnc12	-4	0%	-61*	-1	2	-5%
COc1cccc(NC(=O)c2ccnc(N3CCC(C(=O)NCc4ccccc4OC)CC3)c2)c1	-1	3%	-2	-109*	-1	8%
Cn1ccc(C(=O)NCC2CCC3(CCN(Cc4cc(F)cc(F)c4)CC3)O2)n1 (stereo not drawn)	.	.	.	.	.	-5%
Cc1csc(C(C)N(C)C(=O)c2cc(NC(=O)C3CCC3)c3c(c2)nc(-c2ccncc2)n3C)n1 (stereo not drawn)	.	.	.	.	.	-7%
SMILES	hERG WT inh	TSG101-PTAP inh	TRPML1 blocker	KCNH2 3.1 block	TRPML1 ag	Glioma ERSR ind
c1csc(-c2nnc(NC3CCCCC3)c3ccccc23)c1	20	-4%	-9	3	2	-4%
COc1cccc(CN2CCN(Cc3cc4ccccc4o3)CC2CCO)c1 (stereo not drawn)	9	-2%	-6	-12	0	0%
CCn1cc(CN2CCC(C(=O)Nc3cccc(-c4cccc(F)c4)c3)CC2)cn1	30	-1%	6	-46	0	-2%
Cc1ccc(C(=O)N2CCN(CCNC(=O)C(=O)NCc3ccc(Cl)cc3)CC2)cc1	17	-6%	-8	?	-1	-2%
O=c1cc(CN2CCN(C/C=C/c3ccccc3)CC2)c2cc(O)ccc2o1	-133*	-2%	3	-99*	0	-9%
C#CCOCCOCCOCCNc1nc(N2CCN(C(=O)[C@H](CCCCN)n3cc(CC(C)O)nn3)CC2)nc(N2CCN(C(=O)[C@H](CCCCN)n3cc(CC(C)O)nn3)CC2)n1 (stereo partly drawn)	-2	-1%	-8	-76*	0	-4%
COc1ccc(C)cc1NC(=O)c1ccc(CN2CCN(c3ccccc3)CC2)cc1	-30	-4%	8	-104*	0	16%
CC(C)(C)c1ccc(S(=O)(=O)N[C@H]2CC[C@@H](n3cc(C(=O)N4CCCC4)nn3)CC2)cc1	.	.	.	.	.	-2%
O=C(NCC1Cc2cc(-c3cncnc3)cc(Cl)c2O1)c1cccc(Cn2cccn2)c1 (stereo not drawn)	.	.	.	.	.	-1%
COc1cccc(C2(CC(=O)N3CCC(c4nc5ccccc5o4)CC3)CC(=O)N(C)C2=O)c1 (stereo not drawn)	.	.	.	.	.	1%
Cc1ccc(/C=N/Nc2cc(C)nc(NCc3ccccc3)n2)cc1	26	-3%	16	-80*	1	4%
O=P1(O)C=C(c2ccccc2)OC(c2ccccc2)=C1	-14	-4%	1	1	0	2%
CC(C)c1c(C(=O)NC(c2cccnc2)C(F)(F)F)cnn1-c1nccc(-c2cccs2)n1 (stereo not drawn)	.	.	.	.	.	-5%
COc1cc(-c2ccc(Cl)cn2)cc2c1OCCN(C(=O)c1ccccc1-n1cccn1)C2	.	.	.	.	.	-5%
Cc1cc(C)cc(NC(=S)Nc2cccc3cnccc23)c1	-228*	-2%	0	-2	0	-1%
Cc1noc(C)c1S(=O)(=O)N(C)C[C@H]1Oc2c(NC(=O)Nc3ccccc3)cccc2C(=O)N([C@H](C)CO)C[C@@H]1C	-124*	-6%	15	10	0	-1%
COc1cc2c(cc1OC)C(C(=O)Nc1ccccn1)C(c1cccnc1)N(C)C2=O (stereo not drawn)	1	-10%	-52*	-2	1	-4%
